# From the supplement of paper PMC6522484
# ± gives the standard deviation of the averaged measurements.
# Legend:
# DLD1 [1] = assay: cell viability (CellTiter-Glo) relative to plate median (fraction of plate median); higher = more viable cells; conditions: 5 µM; treatment time 24 h; reporter: 7TFP
# Procedure, shortened: (§1)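 Stable lentiviral TCF/Wnt firefly luciferase reporters (7TFP or TCF4/Wnt) were present in the colorectal cancer cell lines used. These cells received library compounds at a final 5 µM for 24 h, and parallel plates were read for firefly luciferase or CellTiterGlo luminescence. Each well was normalised to the plate median, and the value reported is the mean of two independent replicates.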
# HCT116 = assay: as above; conditions: 5 µM; treatment time 24 h; reporter: TCF4/Wnt
# Procedure, shortened: as §1
# SW480 [2] = assay: as above; conditions: 5 µM; treatment time 24 h; reporter: 7TFP
# Procedure, shortened: as §1
# DLD1 [3] = assay: TCF/Wnt firefly luciferase reporter signal relative to plate median (fraction of plate median); higher = higher Wnt reporter signal; conditions: 5 µM; treatment time 24 h; reporter: 7TFP
# Procedure, shortened: as §1
# SW480 [4] = assay: as above; conditions: 5 µM; treatment time 24 h; reporter: 7TFP
# Procedure, shortened: as §1
compound,measurement,setting,value
CC(=O)Nc1ccc(S(=O)(=O)Nc2ccc([N+](=O)[O-])cc2)cc1,cell viability,DLD1 [1],0.868 ± 0.03
same,cell viability,HCT116,0.933 ± 0.12
same,cell viability,SW480 [2],1.02 ± 0.028
same,TCF/Wnt firefly luciferase reporter signal,DLD1 [3],1.1 ± 0.071
same,TCF/Wnt firefly luciferase reporter signal,SW480 [4],1.08 ± 0.042
CC1=C(/C=C/C(C)=C/C=C/C(C)=C/C(=O)O)C(C)(C)CCC1,cell viability,DLD1 [1],0.9525 ± 0.0078
same,cell viability,HCT116,0.973 ± 0.067
same,cell viability,SW480 [2],0.994 ± 0.052
same,TCF/Wnt firefly luciferase reporter signal,DLD1 [3],0.912 ± 0.037
same,TCF/Wnt firefly luciferase reporter signal,SW480 [4],0.889 ± 0.018
CN[C@H](CC(=O)O)C(=O)O,cell viability,DLD1 [1],0.99 ± 0.028
same,cell viability,HCT116,0.966 ± 0.049
same,cell viability,SW480 [2],0.957 ± 0.0042
same,TCF/Wnt firefly luciferase reporter signal,DLD1 [3],1.02 ± 0.014
same,TCF/Wnt firefly luciferase reporter signal,SW480 [4],0.85 ± 0.045
COc1ccc2c(c1)OC1(O)COc3cc(OC)c(OC)cc3C1=C2 (stereo not given),cell viability,DLD1 [1],1.01 ± 0.035
same,cell viability,HCT116,1.05 ± 0.05
same,cell viability,SW480 [2],1.08 ± 0.035
same,TCF/Wnt firefly luciferase reporter signal,DLD1 [3],0.985 ± 0.13
same,TCF/Wnt firefly luciferase reporter signal,SW480 [4],0.895 ± 0.075
CCOc1nc2cccc(C(=O)OC(C)OC(=O)OC3CCCCC3)c2n1Cc1ccc(-c2ccccc2-c2nn[nH]n2)cc1 (stereo not given),cell viability,DLD1 [1],0.864 ± 0.052
same,cell viability,HCT116,0.959 ± 0.042
same,cell viability,SW480 [2],1.045 ± 0.0071
same,TCF/Wnt firefly luciferase reporter signal,DLD1 [3],1.06 ± 0.2
same,TCF/Wnt firefly luciferase reporter signal,SW480 [4],1.07 ± 0.064
N=C(N)N/N=C/c1c(Cl)cccc1Cl,cell viability,DLD1 [1],0.976 ± 0.028
same,cell viability,HCT116,1.02 ± 0.042
same,cell viability,SW480 [2],1.02 ± 0.014
same,TCF/Wnt firefly luciferase reporter signal,DLD1 [3],1.02 ± 0.021
same,TCF/Wnt firefly luciferase reporter signal,SW480 [4],1.05 ± 0.064
Nc1ccc(S(=O)(=O)c2ccc(N)cc2)cc1,cell viability,DLD1 [1],1.08 ± 0.057
same,cell viability,HCT116,0.956 ± 0.063
same,cell viability,SW480 [2],1.02
same,TCF/Wnt firefly luciferase reporter signal,DLD1 [3],0.94 ± 0.054
same,TCF/Wnt firefly luciferase reporter signal,SW480 [4],0.922 ± 0.059
O=C1NCCN(C(=O)[C@H](Cc2ccccc2)NC(=O)[C@@H]2CCCN2)C1=O [Prolyl-phenylalanyl-diketopiperazine],cell viability,DLD1 [1],1.04 ± 0.15
same,cell viability,HCT116,1.02 ± 0.035
same,cell viability,SW480 [2],1.02 ± 0.021
same,TCF/Wnt firefly luciferase reporter signal,DLD1 [3],0.984 ± 0.02
same,TCF/Wnt firefly luciferase reporter signal,SW480 [4],0.918 ± 0.0014
C#C[C@]1(O)CC[C@H]2[C@@H]3CCC4=Cc5oncc5C[C@]4(C)[C@H]3CC[C@@]21C,cell viability,DLD1 [1],1.06 ± 0.021
same,cell viability,HCT116,0.936 ± 0.029
same,cell viability,SW480 [2],1.01 ± 0.035
same,TCF/Wnt firefly luciferase reporter signal,DLD1 [3],1.04
same,TCF/Wnt firefly luciferase reporter signal,SW480 [4],0.817 ± 0.046
CCN(CC)C(=S)SSC(=S)N(CC)CC,cell viability,DLD1 [1],0.764 ± 0.14
same,cell viability,HCT116,0.504 ± 0.17
same,cell viability,SW480 [2],0.938 ± 0.12
same,TCF/Wnt firefly luciferase reporter signal,DLD1 [3],1.02 ± 0.41
same,TCF/Wnt firefly luciferase reporter signal,SW480 [4],0.842 ± 0.043
CC1(C)O[C@H]2[C@H](O)C[C@](O)(C(N)=O)C[C@H]2O1,cell viability,DLD1 [1],1.08 ± 0.035
same,cell viability,HCT116,1.17 ± 0.15
same,cell viability,SW480 [2],1.09 ± 0.021
same,TCF/Wnt firefly luciferase reporter signal,DLD1 [3],1.07 ± 0.15
same,TCF/Wnt firefly luciferase reporter signal,SW480 [4],0.916 ± 0.055
CC(=O)[C@H]1CC[C@H]2[C@@H]3CCC4=CC(=O)CC[C@]4(C)[C@H]3CC[C@]12C,cell viability,DLD1 [1],1.01 ± 0.078
same,cell viability,HCT116,1.02 ± 0.12
same,cell viability,SW480 [2],0.992 ± 0.025
same,TCF/Wnt firefly luciferase reporter signal,DLD1 [3],0.979 ± 0.03
same,TCF/Wnt firefly luciferase reporter signal,SW480 [4],1.04 ± 0.028
COc1ccc(C(C)=O)c(O)c1,cell viability,DLD1 [1],1 ± 0.037
same,cell viability,HCT116,1.04 ± 0.09
same,cell viability,SW480 [2],1.05 ± 0.014
same,TCF/Wnt firefly luciferase reporter signal,DLD1 [3],1.06 ± 0.071
same,TCF/Wnt firefly luciferase reporter signal,SW480 [4],1.03 ± 0.068
FC(F)(F)c1ccccc1-n1ccnc1,cell viability,DLD1 [1],1.02 ± 0.04
same,cell viability,HCT116,1.01 ± 0.017
same,cell viability,SW480 [2],1 ± 0.026
same,TCF/Wnt firefly luciferase reporter signal,DLD1 [3],1.03 ± 0.064
same,TCF/Wnt firefly luciferase reporter signal,SW480 [4],0.912 ± 0.14
O=C(O)c1nc2cc(Cl)c(Cl)cc2nc1O,cell viability,DLD1 [1],0.95 ± 0.16
same,cell viability,HCT116,0.957 ± 0.046
same,cell viability,SW480 [2],1.03 ± 0.028
same,TCF/Wnt firefly luciferase reporter signal,DLD1 [3],0.831 ± 0.0014
same,TCF/Wnt firefly luciferase reporter signal,SW480 [4],0.951 ± 0.098
